# Measured values published in PubChem BioAssay (NCATS).
# Results filed as inconclusive are left out. A number with no mark means an inactive call. Activity calls are given as the source filed them. Calls follow the shape of the dose curve; as a rule, active = well fitted cell-killing curve with a large enough effect; inconclusive = small, poorly fitted or top-dose-only effect; inactive = flat fitted curve, though single readings scatter.
# Assay: Cell Viability - LYMP2-010 (AID 981); also: nearly all actives have a fitted effect of over 55% in size; as to activity, negative = cytotoxicity: % is scaled to controls: 0 for no effect and ±100 for the full control effect
# Conditions: LYMP2-010 lymphoblastoid cell viability, qHTS; series mostly up to 92.2 µM; activity, negative = cytotoxicity: at the top concentration
# Procedure, shortened: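 CellTiter-Glo ATP luminescence measured cytotoxicity after 24 h compound exposure at 37 C. LYMP2-010 cells were seeded at 2500/well, with tetraoctylammonium bromide as control; concentration-response curves gave AC50 values by the Hill equation.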
# Potency is read from the fitted curve at half-maximal effect.
Structure (SMILES),"activity, negative = cytotoxicity [%]",Potency
CCCCCCCC/C=C\CCCCCCCC(=O)O,-10.8,–
O=S(=O)(O)O,–,inactive
CC1=C2[C@@H]([C@H](C)CC[C@H]2/C=C(\C)C(=O)O)[C@H](O)C1,-22.4,–
O=CCCCC=O,–,20 µM (active)
IC(I)I,-10.8,–
CC(C)=O,-7.81,–
CC(C)(C)NC(=O)[C@@H]1C[C@@H]2CCCC[C@@H]2CN1C[C@@H](O)[C@H](Cc1ccccc1)NC(=O)[C@H](CC(N)=O)NC(=O)c1ccc2ccccc2n1,–,50.1 µM (active)
CC(O)CO (configuration not stated),–,inactive
CC1=C(/C=C/C(C)=C/C=C/C(C)=C/CO)C(C)(C)CCC1,–,50.1 µM (active)
O=C(O)CCC(=O)C(=O)O,-15.2,–
CCCCCCCC(=O)O,–,inactive
Nc1ccn([C@H]2CS[C@@H](CO)O2)c(=O)n1,-5.14,–
CCOC(C)=O,2.57,–
Cc1ccccc1,–,inactive

# Assay: Cell Viability - LYMP2-012 (AID 982);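 also: cellular ATP by luciferase luminescence where a drop means cytotoxicity; cells exposed to compound for one day before reading; nearly all actives have a fitted effect of over 55% in size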;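 as to activity change, negative = cytotoxicity: 0% = DMSO only and full loss = 92 µM tetraoctylammonium bromide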
# Conditions: LYMP2-012 lymphoblastoid cell viability qHTS; series mostly up to 92.2 µM; activity change, negative = cytotoxicity: at the top concentration
Structure (SMILES),"activity change, negative = cytotoxicity [%]",Potency
CCCCCCCC/C=C\CCCCCCCC(=O)O,-13.5,–
CCCCC/C=C\C/C=C\CCCCCCCC(=O)O,-6.87,–
O=S(=O)(O)O,–,inactive
CC1=C2[C@@H]([C@H](C)CC[C@H]2/C=C(\C)C(=O)O)[C@H](O)C1,-21.5,–
O=CCCCC=O,–,15.8 µM (active)
IC(I)I,-12.1,–
CC(C)=O,-4.32,–
CC(C)(C)NC(=O)[C@@H]1C[C@@H]2CCCC[C@@H]2CN1C[C@@H](O)[C@H](Cc1ccccc1)NC(=O)[C@H](CC(N)=O)NC(=O)c1ccc2ccccc2n1,–,50.1 µM (active)
CC(O)CO (configuration not stated),–,inactive
CC1=C(/C=C/C(C)=C/C=C/C(C)=C/CO)C(C)(C)CCC1,–,50.1 µM (active)
O=C(O)CCC(=O)C(=O)O,9.42,–
CCCCCCCC(=O)O,–,inactive
Nc1ccn([C@H]2CS[C@@H](CO)O2)c(=O)n1,0.728,–
CCOC(C)=O,19.3,–
Cc1ccccc1,–,inactive

# Assay: Cell Viability - LYMP2-014 (AID 983); also: nearly all actives have a fitted effect of over 50% in size;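 as to activity change, negative = cytotoxicity: plate controls were DMSO only for no effect and 92 µM tetraoctylammonium bromide for full effect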
# Conditions: LYMP2-014 lymphoblastoid cells, viability qHTS; series mostly up to 92.2 µM; activity change, negative = cytotoxicity: at the top concentration
# Procedure, shortened: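 Intracellular ATP loss, read by luciferase luminescence, measures acute cytotoxicity after 24 h compound exposure of lymphoblastoid LYMP2-014 cells (2500/well, 37 C). Concentration-response data fitted to the Hill equation for AC50.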
Structure (SMILES),"activity change, negative = cytotoxicity [%]",Potency
CCCCCCCC/C=C\CCCCCCCC(=O)O,-2.12,–
CCCCC/C=C\C/C=C\CCCCCCCC(=O)O,-4.81,–
O=S(=O)(O)O,–,inactive
CC1=C2[C@@H]([C@H](C)CC[C@H]2/C=C(\C)C(=O)O)[C@H](O)C1,0.0256,–
O=CCCCC=O,–,25.1 µM (active)
IC(I)I,-1.09,–
CCOc1ccc2c(c1)C(C)=CC(C)(C)N2,-24.4,–
CC(C)=O,1.68,–
CC(O)CO (configuration not stated),–,inactive
O=C(O)CCC(=O)C(=O)O,0.29,–
CCCCCCCC(=O)O,–,inactive
Nc1ccn([C@H]2CS[C@@H](CO)O2)c(=O)n1,-3.52,–
CCOC(C)=O,-3.76,–
Cc1ccccc1,–,inactive

# Assay: Cell Viability - LYMP2-016 (AID 984); also: nearly all actives have a fitted effect of over 55% in size; as to activity change, negative = cytotoxicity: % is scaled to controls: 0 for no effect and ±100 for the full control effect
# Conditions: LYMP2-016 lymphoblastoid cell viability, qHTS; series mostly up to 92.2 µM; activity change, negative = cytotoxicity: at the top concentration
# Procedure, shortened: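 Human lymphoblastoid LYMP2-016 cells, 2500 per well, treated with compounds for 24 h at 37 C. Viability read as intracellular ATP by CellTiter-Glo luminescence after 30 min at room temperature; AC50 from Hill fits of concentration-response.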
Structure (SMILES),"activity change, negative = cytotoxicity [%]",Potency
CCCCCCCC/C=C\CCCCCCCC(=O)O,-0.457,–
CCCCC/C=C\C/C=C\CCCCCCCC(=O)O,-1.19,–
O=S(=O)(O)O,–,inactive
CC1=C2[C@@H]([C@H](C)CC[C@H]2/C=C(\C)C(=O)O)[C@H](O)C1,-10.6,–
O=CCCCC=O,–,25.1 µM (active)
IC(I)I,-0.301,–
CCOc1ccc2c(c1)C(C)=CC(C)(C)N2,-13.5,–
CC(C)=O,-13,–
CC(O)CO (configuration not stated),–,inactive
O=C(O)CCC(=O)C(=O)O,-4.3,–
CCCCCCCC(=O)O,–,inactive
Nc1ccn([C@H]2CS[C@@H](CO)O2)c(=O)n1,-0.715,–
CCOC(C)=O,-5.34,–
Cc1ccccc1,–,inactive

# Assay: Cell Viability - LYMP2-018 (AID 985); also: nearly all actives have a fitted effect of over 50% in size;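 as to activity change, negative = cytotoxicity: plate controls were DMSO only for no effect and tetraoctylammonium bromide at 92 µM for full effect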
# Conditions: LYMP2-018 lymphoblastoid cells, viability (qHTS); series mostly up to 92.2 µM; activity change, negative = cytotoxicity: at the top concentration
# Procedure, shortened: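 Viability read as CellTiter-Glo luminescence (cellular ATP) after 24 hr compound exposure at 37 C of 2500 LYMP2-018 lymphoblastoid cells/well, pre-plated 5 hr. Hill-equation modelling gave AC50.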
Structure (SMILES),"activity change, negative = cytotoxicity [%]",Potency
CCCCCCCC/C=C\CCCCCCCC(=O)O,4.46,–
CCCCC/C=C\C/C=C\CCCCCCCC(=O)O,-11.3,–
O=S(=O)(O)O,–,inactive
CC1=C2[C@@H]([C@H](C)CC[C@H]2/C=C(\C)C(=O)O)[C@H](O)C1,0.0753,–
O=CCCCC=O,–,20 µM (active)
IC(I)I,-7.53,–
CCOc1ccc2c(c1)C(C)=CC(C)(C)N2,-25.4,–
CC(C)=O,3.42,–
CC(O)CO (configuration not stated),–,inactive
CC1=C(/C=C/C(C)=C/C=C/C(C)=C/CO)C(C)(C)CCC1,–,50.1 µM (active)
O=C(O)CCC(=O)C(=O)O,-10.2,–
CCCCCCCC(=O)O,–,inactive
Nc1ccn([C@H]2CS[C@@H](CO)O2)c(=O)n1,-4.48,–
CCOC(C)=O,-1.01,–
Cc1ccccc1,–,inactive

# Assay: Cell Viability - LYMP2-022 (AID 987); also: nearly all actives have a fitted effect of over 55% in size;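 as to viability change, negative = cytotoxic: 0% = DMSO alone and full effect = tetraoctylammonium bromide at 92 µM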
# Conditions: LYMP2-022 lymphoblastoid cell viability; series mostly up to 92.2 µM; viability change, negative = cytotoxic: at the top concentration
# Procedure, shortened: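 Cytotoxicity read as decreased cellular ATP (CellTiter-Glo luminescence, 30 min room temperature) after 24 hours compound exposure of 2500 lymphoblastoid LYMP2-022 cells/well at 37 C. Concentration-response data fitted with standard Hill equation for AC50.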
Structure (SMILES),"viability change, negative = cytotoxic [%]",Potency
CCCCCCCC/C=C\CCCCCCCC(=O)O,-13.8,–
CCCCC/C=C\C/C=C\CCCCCCCC(=O)O,-11.4,–
O=S(=O)(O)O,–,inactive
CC1=C2[C@@H]([C@H](C)CC[C@H]2/C=C(\C)C(=O)O)[C@H](O)C1,-9.61,–
O=CCCCC=O,–,10 µM (active)
IC(I)I,-26.2,–
CC(C)=O,-10.9,–
CC(C)(C)NC(=O)[C@@H]1C[C@@H]2CCCC[C@@H]2CN1C[C@@H](O)[C@H](Cc1ccccc1)NC(=O)[C@H](CC(N)=O)NC(=O)c1ccc2ccccc2n1,–,50.1 µM (active)
CC(O)CO (configuration not stated),–,inactive
CC1=C(/C=C/C(C)=C/C=C/C(C)=C/CO)C(C)(C)CCC1,–,39.8 µM (active)
O=C(O)CCC(=O)C(=O)O,-3.66,–
CCCCCCCC(=O)O,–,inactive
Nc1ccn([C@H]2CS[C@@H](CO)O2)c(=O)n1,-0.484,–
CCOC(C)=O,-12.4,–
Cc1ccccc1,–,inactive
